PubChem BioAssay (NCATS)
Results filed as inconclusive are left out. Values without a mark were called inactive. Calls of active or inactive are those of the source. Calls come from the whole dose curve; as a rule, active = well fitted inhibition curve with a large enough effect; inconclusive = small, poorly fitted or top-dose-only effect; inactive = no such curve, though single readings can be large or run the other way.
% is set by controls: 0 for no effect and ±100 for the full control effect; potency is the fitted concentration of half-maximal effect.

Each compound was assayed against Cytochrome P450 2C19 (Homo sapiens) (UniProt P33261) (assay: qHTS Assay for Inhibitors and Substrates of Cytochrome P450 2C19 (AID 899; note: nearly all actives have a fitted effect of over 60% in size)). Details: recombinant CYP2C19, luciferin-H EGE luminescence; series mostly up to 11.4 µM; activity, negative = inhibition: at the top concentration.
Sequence of Cytochrome P450 2C19 (Homo sapiens) (P33261 whole entry, looked up): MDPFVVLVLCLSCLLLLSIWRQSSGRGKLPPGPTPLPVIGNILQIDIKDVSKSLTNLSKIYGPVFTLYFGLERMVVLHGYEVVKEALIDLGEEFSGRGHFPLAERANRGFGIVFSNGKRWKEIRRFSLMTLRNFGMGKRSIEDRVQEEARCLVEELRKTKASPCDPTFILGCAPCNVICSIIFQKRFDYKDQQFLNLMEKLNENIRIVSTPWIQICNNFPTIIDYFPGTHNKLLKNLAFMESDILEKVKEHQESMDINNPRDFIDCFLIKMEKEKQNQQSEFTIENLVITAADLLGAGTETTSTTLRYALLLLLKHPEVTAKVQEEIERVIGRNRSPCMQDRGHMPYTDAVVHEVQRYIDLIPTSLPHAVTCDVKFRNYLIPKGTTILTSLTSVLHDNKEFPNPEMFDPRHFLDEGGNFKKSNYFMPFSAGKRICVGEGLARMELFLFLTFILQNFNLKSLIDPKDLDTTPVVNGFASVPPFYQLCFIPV
Experimental: NIH Molecular Libraries Screening Centers Network [MLSCN]
NIH Chemical Genomics Center [NCGC]
The P450 gene superfamily is involved in the metabolism and clearance of xenobiotics. This assay used human CYP2C19 to measure the hydroxylation of ethylene glycol ester of 6' deoxyluciferin (Luciferin-H EGE; […]) to luciferin. The luciferin is then measured by luminescence after the addition of a luciferase detection reagent. Luciferin-H EGE concentration in the assay was equal to its KM for CYP2C19. Inhibitors and some substrates limit the production of luciferin, and decrease measured luminescence.
NCGC Assay Protocol Summary:
Two uL of enzyme and substrate mix (final concentrations: 5nM CYP2C19, 10uM Luciferin-H EGE, 50mM KPO4) were dispensed into a white, solid bottom 1536-well microtiter plate. 23nL of compound was transferred by a pin tool. The plate was incubated at 37C for 10 min. Two uL of an NADPH regeneration solution (Promega supplied reagent) was dispensed and the reaction was allowed to continue for 60 min at 37C. Then the reaction was stopped by reconstituted luciferin detection buffer. After another 20 min of incubation the plate was read on the ViewLux (Perkin Elmer) at 60 sec exposure and 2x2 binning. This protocol was carried out with Promega-Glo reagents and further information can be found at http://www.promega.com/tbs/tb325/tb325.pdf. Data were normalized to the to AC100 inhibition (57uM ketoconazole).
Keywords: P450, CYP2C19, Luciferase, MLSMR, MLSCN, NIH Roadmap, qHTS, NCGC
In the case of c1ccc(NCCSc2nc3ccccc3s2)cc1, the Potency is reported as 398 nM (active).
With c1cncc(CNc2ncn[nH]2)c1 the “activity, negative = inhibition” value was 56.9%.
NC(N)=NCCSSCCN=C(N)N was tested, and the “activity, negative = inhibition” value was 31.8% [at 57.1 µM].
O=C(c1ccc([N+](=O)[O-])cc1)[C@@H](Br)[C@@H](Br)c1ccnc2ccccc12 was tested, and the Potency was 1260 nM (active).
With COc1cccc2[nH]c(-c3ccccn3)nc12 the Potency was 2510 nM (active).
In the case of N=C1C=CC(=C(c2ccc(N)cc2)c2ccc(N)cc2)C=C1, the “activity, negative = inhibition” value is reported as -32.5%.
For CC(C)=C[C@H]1[C@@H](C(=O)Oc2ccccc2C(C)C)C1(C)C, the Potency was 1260 nM (active).
For N[C@H](CS(=O)O)C(=O)O, the “activity, negative = inhibition” value was -11.7% [at 57.1 µM].
For COc1ccc(NC(=S)Nc2ccccc2)cc1, the Potency was 2000 nM (active).
With COc1ccccc1CCn1c(=O)c(-c2ccc(F)cc2)nc2cncnc21 the Potency was 316 nM (active).
For CN(Cc1cc(C(C)(C)C)cc(Br)c1O)Cc1cc(C(C)(C)C)cc(Br)c1O, the Potency was 3160 nM (active).
With CCCCCCCCCCCCC/C=C\[C@H](O)[C@H](N)CO the “activity, negative = inhibition” value was 7.54% [at 57.1 µM].
For CN1CCc2[nH]nc(-c3n[nH]c4c3CN(C)CC4)c2C1, the “activity, negative = inhibition” value was 46.3%.
For O=C(O)CC(CC(=O)O)n1cccc1, the “activity, negative = inhibition” value was 11.4%.
For CC1(C)N=C(N)N=C(N)N1c1cccc(OCc2cccc([N+](=O)[O-])c2)c1, the “activity, negative = inhibition” value was 46.6%.
With Cc1[nH]c(N)nc(=S)c1CCCNc1ccccc1 the Potency was 2000 nM (active).
For O=C(O)CCC/C=C\C[C@H]1[C@@H](/C=C\[C@@H](O)C2Cc3ccccc3C2)[C@H](F)C[C@H]1O, the “activity, negative = inhibition” value was 16.7% [at 57.1 µM].
In the case of CC(C)(C)COS(=O)OCC(C)(C)C, the “activity, negative = inhibition” value is reported as 87.1%.
For CN(C)CN1CSC(=S)N(CN(C)C)C1, the Potency was 3160 nM (active).
For CCC[C@@H]1O[C@@H]2C[C@@H]3[C@@H]4CCC5=CC(=O)C=C[C@@]5(C)[C@H]4[C@H](O)C[C@@]3(C)[C@@]2(C(=O)CO)O1, the “activity, negative = inhibition” value was 19.2% [at 57.1 µM].
In the case of CC(C)C(O)(C(C)C)C(C)C, the “activity, negative = inhibition” value is reported as 92.3%.
For NCCSc1nc2ccccc2s1, the Potency was 1580 nM (active).
In the case of COC(=O)[C@@H]1[C@H]2C[C@H]3c4[nH]c5cc(OC)ccc5c4CCN3C[C@@H]2C[C@@H](OC(=O)c2cc(OC)c(OC)c(OC)c2)[C@@H]1OC, the Potency is reported as “inactive”.
COc1ccc([C@@H](Nc2ncccn2)c2cc3c(cc2O)OCO3)cc1 was tested, and the Potency was 316 nM (active).
CSC1(SC2=NCCN2)SC2(NCCN2)S1 was tested, and the Potency was 1580 nM (active).
With O=C(O)CSC1=NCCN1 the “activity, negative = inhibition” value was 44.9%.
For CCN(Cc1cc(Cl)cc(C)c1O)Cc1c(O)ccc2ccccc12, the Potency was 1260 nM (active).
With COc1ccc(Oc2ncc3nc(CCc4ccccc4)c(=O)n(C4CC4)c3n2)cc1 the Potency was 1580 nM (active).
For O=S(=O)(O)c1cc(S(=O)(=O)O)c2c(N=Nc3cccc4ccccc34)c(O)ccc2c1, the “activity, negative = inhibition” value was -16.9%.
With CS[C@]12C(=O)C[C@]3(C)[C@@H](CC[C@@]3(O)C(=O)CO)[C@@H]1CCC1=CC(=O)CC[C@]12C the Potency was 3160 nM (active).
With CO[C@@H]1/C=C\O[C@@]2(C)Oc3c(C)c(O)c4c(c3C2=O)C(=N[C@H]2CC[C@H](O)O[C@@H]2C)C=C(NC(=O)/C(C)=C\C(=O)[C@@H]2C[C@@H]2[C@@H](O)[C@H](C)[C@@H](O)[C@H](C)[C@H](OC(C)=O)[C@@H]1C)C4=O the Potency was 2510 nM (active).
With CN(C)CCCN1c2ccc3ccccc3c2Sc2cccc(Cl)c21 the Potency was 5010 nM (active).
For CC1=CC(C)(C)Nc2ccc(CSc3ccccc3)cc21, the Potency was 316 nM (active).
Cn1c(=O)c2[nH]c(CSCc3ccccc3)nc2n(C)c1=O was tested, and the “activity, negative = inhibition” value was 74.8%.
For Cn1c(=O)c2c(nc(N/N=C\c3ccccc3C(=O)O)n2C)n(C)c1=O, the “activity, negative = inhibition” value was 52.7%.
With Cn1c(=O)c2[nH]c(CCCCC(=O)O)nc2n(C)c1=O the “activity, negative = inhibition” value was 68.7%.
In the case of Nc1c(S(N)(=O)=O)cc(S(N)(=O)=O)cc1S(N)(=O)=O, the “activity, negative = inhibition” value is reported as 57.6%.
For O=[N+]([O-])c1ccc(CS(=O)Cc2ccccc2)cc1 (stereo not given), the Potency was 1260 nM (active).
With N#C[C@@H](N=Nc1ccccc1C(=O)O)C(N)=O the “activity, negative = inhibition” value was 60%.
In the case of Cn1c(=O)c2[nH]c(CCCCc3nc4c([nH]3)c(=O)n(C)c(=S)n4C)nc2n(C)c1=S, the “activity, negative = inhibition” value is reported as 58.6%.
